Results reported in PubChem BioAssay (NCI).
About 83,000 compounds went through this panel and 20% of them were active in at least one assay; those are over-represented in the sample as a whole.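 Single-concentration screen, 48 h exposure, 96-well plates. Endpoint: percent growth. Below 10 = active.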 Activity calls are given as the source filed them.

How the values were obtained:
Experiment in all cases: NCI-60 one-dose screen, 48 h (100 = growth as untreated, 0 = no growth, -100 = all killed)
Settings in all cases: 10 µM
SK-MEL-2 melanoma = tested on: SK-MEL-2 melanoma
EKVX NSCLC = tested on: EKVX NSCLC
SN12C renal = tested on: SN12C renal
UO-31 renal = tested on: UO-31 renal
TK-10 renal = tested on: TK-10 renal
ACHN renal = tested on: ACHN renal
CAKI-1 renal = tested on: CAKI-1 renal
A498 renal = tested on: A498 renal
CCRF-CEM leukemia = tested on: CCRF-CEM leukemia
MOLT-4 leukemia = tested on: MOLT-4 leukemia
SR leukemia = tested on: SR leukemia
RPMI-8226 leukemia = tested on: RPMI-8226 leukemia
OVCAR-8 ovarian = tested on: OVCAR-8 ovarian
OVCAR-5 ovarian = tested on: OVCAR-5 ovarian
OVCAR-4 ovarian = tested on: OVCAR-4 ovarian
SK-OV-3 ovarian = tested on: SK-OV-3 ovarian
IGROV1 ovarian = tested on: IGROV1 ovarian
OVCAR-3 ovarian = tested on: OVCAR-3 ovarian
HS 578T breast = tested on: HS 578T breast
NCI/ADR-RES ovarian = tested on: NCI/ADR-RES ovarian

Measured: growth

CC1(C)CC(=O)c2c(nc3ccc(Cl)cc3c2-c2ccccc2)C1
inactive: SK-MEL-2 melanoma 81.2% | EKVX NSCLC 95.9% | SN12C renal 92.5% | UO-31 renal 66% | TK-10 renal 118% | ACHN renal 93.9% | CAKI-1 renal 85.5% | A498 renal 115% | CCRF-CEM leukemia 49.5% | MOLT-4 leukemia 68.2% | SR leukemia 69.5% | RPMI-8226 leukemia 27.5% | OVCAR-8 ovarian 94.6% | OVCAR-5 ovarian 89.9% | OVCAR-4 ovarian 98.8% | SK-OV-3 ovarian 94.3% | IGROV1 ovarian 75.5% | OVCAR-3 ovarian 108% | HS 578T breast 158% | NCI/ADR-RES ovarian 81.9%

Nc1nc(SCC#CCCl)c2[nH]cnc2n1
active: UO-31 renal -6.63% | CAKI-1 renal 9.59%
inactive: SK-MEL-2 melanoma 57.2% | EKVX NSCLC 54.4% | SN12C renal 44.8% | TK-10 renal 37% | ACHN renal 44% | A498 renal 53.8% | CCRF-CEM leukemia 23.3% | MOLT-4 leukemia 35.8% | SR leukemia 29.9% | RPMI-8226 leukemia 36.2% | OVCAR-8 ovarian 71.2% | OVCAR-5 ovarian 90.8% | OVCAR-4 ovarian 43.1% | SK-OV-3 ovarian 49.6% | IGROV1 ovarian 25.4% | OVCAR-3 ovarian 54.5% | HS 578T breast 73.6% | NCI/ADR-RES ovarian 67%

CCOC(=O)c1cc2c(n1Cc1ccccc1)-c1oncc1CC2
active: OVCAR-3 ovarian -0.497%
inactive: SK-MEL-2 melanoma 85.7% | EKVX NSCLC 77% | SN12C renal 98.6% | UO-31 renal 25.4% | TK-10 renal 101% | ACHN renal 82.1% | CAKI-1 renal 36.5% | A498 renal 48.4% | CCRF-CEM leukemia 53.1% | MOLT-4 leukemia 25.2% | SR leukemia 13.1% | RPMI-8226 leukemia 67.1% | OVCAR-8 ovarian 97% | OVCAR-5 ovarian 97.4% | OVCAR-4 ovarian 105% | SK-OV-3 ovarian 92% | IGROV1 ovarian 42.4% | HS 578T breast 76.8% | NCI/ADR-RES ovarian 45.3%

O=C(O)c1cc(C(F)(F)F)cc(C(F)(F)F)c1
inactive: SK-MEL-2 melanoma 97.1% | EKVX NSCLC 105% | SN12C renal 104% | UO-31 renal 77.8% | TK-10 renal 135% | ACHN renal 105% | CAKI-1 renal 99.6% | A498 renal 84.4% | CCRF-CEM leukemia 102% | MOLT-4 leukemia 95% | SR leukemia 85.3% | RPMI-8226 leukemia 104% | OVCAR-8 ovarian 106% | OVCAR-5 ovarian 107% | OVCAR-4 ovarian 108% | SK-OV-3 ovarian 112% | IGROV1 ovarian 114% | OVCAR-3 ovarian 107% | HS 578T breast 109% | NCI/ADR-RES ovarian 107%

CCCCCCCCCCCCCC[n+]1ccc(C)cc1
active: EKVX NSCLC -36.2% | SN12C renal -2.55% | TK-10 renal -41.2% | CCRF-CEM leukemia -35.4% | MOLT-4 leukemia -36.6% | SR leukemia -38.2% | RPMI-8226 leukemia -29.7% | OVCAR-8 ovarian -19.1% | OVCAR-5 ovarian 3.81% | OVCAR-4 ovarian 7.84% | SK-OV-3 ovarian -24.2% | IGROV1 ovarian -79.5% | OVCAR-3 ovarian -57.2% | HS 578T breast -22.6%
inactive: SK-MEL-2 melanoma 13.2% | UO-31 renal 23.7% | ACHN renal 21.5% | CAKI-1 renal 31.7% | A498 renal 39.2% | NCI/ADR-RES ovarian 66.6%

COc1ccc(/C(=C/c2cc(OC)c(OC)cc2[N+](=O)[O-])C(=O)O)cc1
inactive: SK-MEL-2 melanoma 107% | EKVX NSCLC 105% | SN12C renal 104% | UO-31 renal 83% | TK-10 renal 118% | ACHN renal 108% | CAKI-1 renal 96.1% | A498 renal 105% | CCRF-CEM leukemia 98.6% | MOLT-4 leukemia 103% | SR leukemia 99.6% | RPMI-8226 leukemia 97.3% | OVCAR-8 ovarian 109% | OVCAR-5 ovarian 111% | OVCAR-4 ovarian 113% | SK-OV-3 ovarian 99.9% | IGROV1 ovarian 107% | OVCAR-3 ovarian 125% | HS 578T breast 114% | NCI/ADR-RES ovarian 110%

CCOC(=O)c1c(Cl)c2c(n1Cc1cccc(OC)c1)-c1oncc1CC2
active: UO-31 renal -1.88% | CAKI-1 renal 7.94% | A498 renal 1.89% | SR leukemia 8.61% | OVCAR-3 ovarian -34.9% | HS 578T breast -11.2% | NCI/ADR-RES ovarian 1.8%
inactive: SK-MEL-2 melanoma 27.8% | EKVX NSCLC 56.4% | SN12C renal 42.7% | TK-10 renal 54.7% | ACHN renal 44.8% | CCRF-CEM leukemia 15.8% | MOLT-4 leukemia 25.9% | RPMI-8226 leukemia 35.4% | OVCAR-8 ovarian 37.4% | OVCAR-5 ovarian 74.3% | OVCAR-4 ovarian 56.7% | SK-OV-3 ovarian 17.2% | IGROV1 ovarian 23.5%

N#C/C(=C\N1C(=O)/C(=C/c2cccc([N+](=O)[O-])c2)SC1=S)c1nc2ccccc2s1
inactive: SK-MEL-2 melanoma 73.1% | EKVX NSCLC 81% | SN12C renal 94.9% | UO-31 renal 56.3% | TK-10 renal 120% | ACHN renal 81.5% | CAKI-1 renal 85.2% | A498 renal 71.8% | CCRF-CEM leukemia 85.9% | MOLT-4 leukemia 87% | SR leukemia 73.4% | RPMI-8226 leukemia 60.4% | OVCAR-8 ovarian 94.7% | OVCAR-5 ovarian 102% | OVCAR-4 ovarian 61.4% | SK-OV-3 ovarian 77.7% | IGROV1 ovarian 83.7% | OVCAR-3 ovarian 90.4% | HS 578T breast 95.9% | NCI/ADR-RES ovarian 94.1%

CCN1CCOC1C(C)C (stereo not given)
inactive: SK-MEL-2 melanoma 95.3% | EKVX NSCLC 107% | SN12C renal 99.8% | UO-31 renal 79.5% | TK-10 renal 130% | ACHN renal 102% | CAKI-1 renal 98.2% | A498 renal 98.8% | CCRF-CEM leukemia 103% | MOLT-4 leukemia 94.3% | SR leukemia 81.7% | RPMI-8226 leukemia 106% | OVCAR-8 ovarian 108% | OVCAR-5 ovarian 99.2% | OVCAR-4 ovarian 113% | SK-OV-3 ovarian 100% | IGROV1 ovarian 108% | OVCAR-3 ovarian 111% | HS 578T breast 109% | NCI/ADR-RES ovarian 102%

COc1cc(/C=C/C(=O)c2cc(-c3ccc(C(F)(F)F)cc3)ccc2O)cc(OC)c1OC
active: CCRF-CEM leukemia 7.45% | RPMI-8226 leukemia -9.06%
inactive: SK-MEL-2 melanoma 70.1% | EKVX NSCLC 61.2% | SN12C renal 66.7% | UO-31 renal 46.7% | TK-10 renal 98% | ACHN renal 68.4% | CAKI-1 renal 47.2% | A498 renal 82.6% | MOLT-4 leukemia 15.5% | SR leukemia 23.4% | OVCAR-8 ovarian 64.1% | OVCAR-5 ovarian 99.6% | OVCAR-4 ovarian 64.6% | SK-OV-3 ovarian 81.5% | IGROV1 ovarian 75.3% | OVCAR-3 ovarian 74.1% | HS 578T breast 59.4% | NCI/ADR-RES ovarian 65.9%

CC1(C)CC(OCCCC[P+](c2ccccc2)(c2ccccc2)c2ccccc2)CC(C)(C)N1O
inactive: SR leukemia 11.7% | OVCAR-5 ovarian 18.2% | OVCAR-4 ovarian 21.5% | NCI/ADR-RES ovarian 55.2%
active: SK-MEL-2 melanoma -23.4% | EKVX NSCLC 3.22% | SN12C renal 4.65% | UO-31 renal -18.8% | TK-10 renal -21.1% | ACHN renal -8.25% | CAKI-1 renal -25.7% | A498 renal -5.35% | CCRF-CEM leukemia -37.1% | MOLT-4 leukemia 0.462% | RPMI-8226 leukemia -73.5% | OVCAR-8 ovarian 6.29% | SK-OV-3 ovarian -13.4% | IGROV1 ovarian -21% | OVCAR-3 ovarian -46.1% | HS 578T breast -10.5%

COc1cc(/C=C2\C(=O)Nc3cc(C)c(O)cc32)cc(OC)c1OC
active: RPMI-8226 leukemia -18.3%
inactive: SK-MEL-2 melanoma 79.3% | EKVX NSCLC 48.5% | SN12C renal 71.3% | UO-31 renal 43% | TK-10 renal 85% | ACHN renal 68.4% | CAKI-1 renal 15.7% | A498 renal 98.2% | CCRF-CEM leukemia 16.3% | MOLT-4 leukemia 53% | SR leukemia 21.4% | OVCAR-8 ovarian 72.1% | OVCAR-5 ovarian 94.5% | OVCAR-4 ovarian 62.6% | SK-OV-3 ovarian 77.5% | IGROV1 ovarian 47.7% | OVCAR-3 ovarian 35.7% | HS 578T breast 56.6% | NCI/ADR-RES ovarian 51.4%

COc1ccccc1Cn1cc2c(c1-c1ccccc1)CCc1cnoc1-2
inactive: SK-MEL-2 melanoma 49.2% | EKVX NSCLC 46.3% | SN12C renal 50.2% | UO-31 renal 34.1% | TK-10 renal 81.4% | ACHN renal 49.3% | A498 renal 43.2% | CCRF-CEM leukemia 30.5% | MOLT-4 leukemia 38.8% | SR leukemia 26.3% | RPMI-8226 leukemia 38.8% | OVCAR-8 ovarian 56% | OVCAR-5 ovarian 77.2% | OVCAR-4 ovarian 61.4% | SK-OV-3 ovarian 19.1% | IGROV1 ovarian 44.8% | NCI/ADR-RES ovarian 21.3%
active: CAKI-1 renal 4.31% | OVCAR-3 ovarian 6.99% | HS 578T breast 9.97%

COc1cc(Cn2c(-c3ccccc3)cc3c2-c2oncc2CC3)cc(OC)c1
inactive: SK-MEL-2 melanoma 22.3% | EKVX NSCLC 43.7% | SN12C renal 24.3% | TK-10 renal 57.4% | ACHN renal 34.7% | CAKI-1 renal 18% | CCRF-CEM leukemia 11.3% | MOLT-4 leukemia 12.2% | RPMI-8226 leukemia 34.8% | OVCAR-8 ovarian 21.7% | OVCAR-5 ovarian 42.6% | OVCAR-4 ovarian 51.8%
active: UO-31 renal 9.92% | A498 renal -14.7% | SR leukemia 2.06% | SK-OV-3 ovarian 0.474% | IGROV1 ovarian 7.96% | OVCAR-3 ovarian -47.1% | HS 578T breast -6.35% | NCI/ADR-RES ovarian -19.5%

COC(=O)CCCCCCCCC(C)c1ccc(C(C)=O)cc1 (stereo not given)
inactive: SK-MEL-2 melanoma 96% | EKVX NSCLC 95.3% | SN12C renal 110% | UO-31 renal 96.9% | TK-10 renal 98.3% | ACHN renal 99.3% | CAKI-1 renal 97.6% | A498 renal 112% | CCRF-CEM leukemia 111% | MOLT-4 leukemia 89.8% | SR leukemia 94.2% | RPMI-8226 leukemia 121% | OVCAR-8 ovarian 104% | OVCAR-5 ovarian 98.4% | OVCAR-4 ovarian 120% | SK-OV-3 ovarian 102% | IGROV1 ovarian 110% | OVCAR-3 ovarian 108% | HS 578T breast 93.9% | NCI/ADR-RES ovarian 103%

O=C(N/N=C/c1ccccc1O)c1ccccc1
inactive: EKVX NSCLC 21.7% | SN12C renal 47.2% | UO-31 renal 12.2% | TK-10 renal 46% | ACHN renal 13% | A498 renal 71.4% | MOLT-4 leukemia 14.7% | SR leukemia 16.9% | OVCAR-8 ovarian 21.7% | OVCAR-5 ovarian 47% | OVCAR-4 ovarian 21.4% | SK-OV-3 ovarian 40.3% | IGROV1 ovarian 22.1% | OVCAR-3 ovarian 10.9% | HS 578T breast 82.9% | NCI/ADR-RES ovarian 13.4%
active: SK-MEL-2 melanoma -3.08% | CAKI-1 renal 7.12% | CCRF-CEM leukemia -28.1% | RPMI-8226 leukemia -30.3%
